Values joined by “and” are separate entries in the source; they are usually repeats but may differ in a detail not shown here. Equal entries are not always repeated. Hit rate of the full screen: of about 16,000 compounds, about 5,700 (36%) were called active. About 24% were inconclusive and are not listed. Calls come from the whole dose curve; as a rule, active = well fitted curve in the direction sought with a large enough effect; inconclusive = small, poorly fitted or top-dose-only effect, or effect the other way; inactive = no such curve, though single readings can be large or run the other way. The list shows a part of the results.
Target: Cytochrome P450 1A2 (Homo sapiens) (UniProt P05177)
Sequence (P05177 whole entry, looked up): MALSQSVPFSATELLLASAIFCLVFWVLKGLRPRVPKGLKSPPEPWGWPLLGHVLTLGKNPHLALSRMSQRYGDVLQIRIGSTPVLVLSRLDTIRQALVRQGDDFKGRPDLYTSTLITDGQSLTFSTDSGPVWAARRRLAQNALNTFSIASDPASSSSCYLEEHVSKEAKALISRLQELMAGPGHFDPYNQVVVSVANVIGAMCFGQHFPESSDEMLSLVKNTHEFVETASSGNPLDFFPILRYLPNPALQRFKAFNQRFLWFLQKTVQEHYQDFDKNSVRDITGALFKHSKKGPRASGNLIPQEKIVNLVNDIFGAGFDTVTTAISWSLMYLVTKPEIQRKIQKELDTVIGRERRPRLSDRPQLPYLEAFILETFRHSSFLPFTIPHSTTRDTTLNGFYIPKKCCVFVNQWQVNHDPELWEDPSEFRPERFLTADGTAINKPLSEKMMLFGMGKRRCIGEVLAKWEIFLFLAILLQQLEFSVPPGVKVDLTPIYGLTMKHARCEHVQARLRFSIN
Experiment: Cytochrome panel assay with activity outcomes
Details: recombinant CYP, pro-luciferin dealkylation, luminescence, p450-cyp1a2; series mostly up to 57.1 µM; activity, negative = inhibition: at the top concentration
% is set by controls: 0 for no effect and ±100 for the full control effect.

AC50, active:
COc1ccc(CNc2ncnc3ccc(-c4ccoc4)cc23)c(OC)c1 1580 nM
Clc1ccc(COC(Cn2ccnc2)c2ccc(Cl)cc2Cl)c(Cl)c1 (configuration not stated) 1260 nM
COc1ccc(/C=C2\OC(=O)c3c(OC)cccc32)cc1OC 3160 nM
O=C(c1cccc(F)c1)N1CCC2(CCN(Cc3nccs3)CC2)CC1 1580 nM
N#Cc1c(-c2ccc(Cl)cc2)nc2n(c1=O)CCCS2 1410 nM
CCNc1ncc2nc(-c3cccs3)c(=O)n(C[C@H]3CCCO3)c2n1 2510 nM
Cc1ccnn2cc3c(=O)n(C)c(=O)n(C)c3c12 12600 nM
COc1ccc(-c2cc(C3CCN(c4cc(Cl)nc(N)n4)CC3)[nH]n2)cc1 15800 nM
CN(C)c1nc(N)c(C(=O)N=C(N)N)nc1Cl 1000 nM
COc1ccc2[nH]cc(CCNc3cc(-c4ccccc4OC)ncn3)c2c1 1580 nM
C=CCn1c(SCC)nc2sc3c(c2c1=O)CCc1ccccc1-3 1780 nM
C=CCn1c(=O)c(C(=O)NCCN(CC)CC)c(O)c2ccccc21 1410 nM
COc1ccc(S(=O)(=O)n2ccc(-c3cnc(-c4ccccc4)s3)n2)cc1 1120 nM
CN(CCO)c1cc(Sc2nc3ccccc3s2)c2nonc2c1[N+](=O)[O-] 14100 nM
Cn1c(N)c(C(=O)CSc2ccc3c(c2)OCCO3)c(=O)n(C)c1=O 15800 nM
CCOC(=O)c1sc(=N)n(-c2ccc(OC)cc2)c1C 1260 nM
Cc1ccc(Nc2ncccc2C(=O)NCc2cccs2)c(C)c1 1000 nM
Cn1cc(-c2nnc(-c3ccccc3)o2)c2ccccc21 2000 nM
Cn1c(=O)c(-c2ccccc2)nc2cnc(Oc3ccccc3)nc21 2000 nM
Clc1ccc(Cl)c(Nc2ccnc(SCc3ccccc3)n2)c1 501 nM
COc1ncc2nc(-c3ccc(F)cc3)c(=O)n(Cc3ccc(F)cc3)c2n1 1580 nM
C=CCN(CC=C)CC(O)Cn1c2ccccc2c2ccccc21 (configuration not stated) 2000 nM
O=C(Nc1cccc(-c2nc3ncccc3o2)c1)c1sc2ccccc2c1Cl 708 nM
O=C(Nc1ccc(C(=O)Nc2ccc(C(=O)Nc3ccc(S(=O)(=O)O)c4cc(S(=O)(=O)O)cc(S(=O)(=O)O)c34)cc2)cc1)Nc1ccc(C(=O)Nc2ccc(C(=O)Nc3ccc(S(=O)(=O)O)c4cc(S(=O)(=O)O)cc(S(=O)(=O)O)c34)cc2)cc1 31600 nM
Clc1ccc(-c2nnc(-c3cccc4ccccc34)o2)cc1Cl 2000 nM
Clc1ccccc1-c1nc(-c2ccncc2)no1 79.4 nM
COc1ncc2nc(CCc3ccccc3)c(=O)n(C)c2n1 5010 nM
c1csc(CNc2ccnc(-c3ccc4c(c3)OCO4)n2)c1 316 nM
COc1ccc(Nc2nc(N3CCCCC3)c3ccccc3n2)cc1 1780 nM
CC1CCc2c(C(=O)Nc3nccs3)csc2C1 (configuration not stated) 1000 nM
COc1ccc2[nH]cc(CCNc3cc(-c4ccoc4)ncn3)c2c1 631 nM
CCn1c2ccccc2c2cc(NC(=O)CSc3nnc(-c4ccc(OC)c(OC)c4)n3N)ccc21 7080 nM
COCCCNC(=O)c1c(NC(=O)c2cccs2)sc2c1CCCC2 251 nM

AC50, inactive:
COc1cc([C@@H](O)CO)ccc1OS(=O)(=O)O

activity, negative = inhibition, inactive:
OCCCNCc1ccccn1 -20% [at 2.29 µM]
O=[N+]([O-])c1ccc([C@@H](Nc2ccccc2)c2ccc3cccnc3c2O)cc1 -21.3% [at 2.29 µM]
C[C@@H](CS(=O)(=O)Cc1ccccc1)C(N)=O -13.3% [at 11.4 µM]
O=C(O)[C@@H]1CCCN1Cc1c[nH]c2ccccc12 -13.1% [at 11.4 µM]
CCN(CC)CCNC(=O)Cn1nc(-c2ccc(C)cc2)ccc1=O -5.38%
COc1ccc(C(C(=O)NC2CCCCC2)N(C(=O)CCCC(=O)Nc2ccccn2)c2ccc3c(c2)OCCO3)cc1 (configuration not stated) 5.6%
CCC(NC(=O)Nc1cc(OC)c(OC)c(OC)c1)(C(F)(F)F)C(F)(F)F -26.6%
OC[C@@H]1O[C@@H](n2cnc3c(N[C@@H]4C[C@@H]5CC[C@H]4C5)ncnc32)[C@@H](O)[C@H]1O -14.4%
COc1ccc(NC(=O)N2CC[C@@]3(CCCN(C(=O)c4cccn4C)C3)C2)cc1 -11.7%
CC(C)(C)COS(=O)OCC(C)(C)C -15.5% [at 11.4 µM]
CC1CCCC(NC(=O)CCn2c(=O)oc3ccccc32)C1C (configuration not stated) -15.5%
Cn1c(CNS(=O)(=O)c2ccc(F)cc2)n[nH]c1=S 3.12%
C[C@@H]1CN2[C@H](c3ccc(Br)cc3)[C@H](C)CC[C@H]2C(=O)O1 -6.13% [at 11.4 µM]
Cc1ccc(Sc2c([N+](=O)[O-])ncn2C)cc1 -2.64%
C[C@]12CC[C@H]3c4ccc(O)cc4CC[C@@H]3[C@H]1CC[C@@H]2OC(=O)CCC1CCCC1 -12.2% [at 11.4 µM]
CN(C)CC(C)(C)CN1c2ccccc2Sc2ccccc21 -17.7% [at 11.4 µM]
Cn1c[n+](C)cc1/C=N/O 13.8%
CCCCOC(=O)C1=C(C)Nc2ncnn2C1c1cc(OC)ccc1OC (configuration not stated) -24.5%
O=C1C2C3C=CC(C3)C2C(=O)N1/N=C/c1cn(Cc2ccc(F)cc2)c2ccccc12 (configuration not stated) -24.6%
CCc1ccc(C(=O)COC(=O)C(Cc2ccccc2)NC(=O)C2CCC(C)CC2)cc1 (configuration not stated) -7.88%
C/C(CCN1CCc2nc(-c3ccccc3)c(-c3ccccc3)cc2C1)=N\O[C@@H](C)c1cn([C@H](CO)Cc2ccccc2)nn1 1.6% [at 11.4 µM] and -0.819% [at 11.4 µM]
CCC(CC)C(=O)NCCN1CCN(C(=O)C(CC)CC)CC1 4.35%
Cc1ccc(C(=O)NNC(=O)CSc2nnc3c(n2)[nH]c2ccc(F)cc23)cc1 -20.5%
C[N+](C)(C)CCCCCCCCCC[N+](C)(C)C -0.146%
COc1ccccc1CN1CCC2(CC1)CCN(S(C)(=O)=O)CC2 17.5%
O=C(CN(Cc1ccccc1Cl)C(=O)c1ccc(CN2CCOCC2)o1)NCC1CCCO1 (configuration not stated) 0.687%
Cc1cc(Cc2c(C)c(C)c(Cc3cc(C)cc(C(C)(C)C)c3O)c(C)c2C)c(O)c(C(C)(C)C)c1 4.96% [at 2.29 µM]
O=C(O)CC[C@@H](NC(=O)c1ccccc1C(=O)O)C(=O)O -2.07%

Source: PubChem BioAssay AID1851 (National Center for Advancing Translational Sciences (NCATS), 2009)
